Measured values as given in PubChem BioAssay (NCATS).
Inconclusive results are not listed. Values without a mark were called inactive. Activity calls are given as the source filed them. Calls follow the shape of the dose curve; as a rule, active = well fitted curve in the direction sought with a large enough effect; inconclusive = small, poorly fitted or top-dose-only effect, or another doubt; inactive = no such curve, though single readings can be large; an effect the other way counts as inactive or inconclusive. Numbered stars: 1 amine (or outer) side, 2 acyl side, 3 side chain; on linkers, the order of the positions; unused ones are H or OH. Bridge positions count the residues as written; N and C are the ends. Square brackets hold non-standard residues; d marks the D form. Peptide text beside a SMILES is read from it. I, II: the chains in the order shown. Actinocin(9to1) = Cc1c2oc3c(C)ccc(C(=O)[*:1])c3nc-2c(C(=O)[*:2])c(N)c1=O; NMeV = CN[C@H](C(=O)O)C(C)C; Sar = CNCC(=O)O

Biological target: Luciferin 4-monooxygenase (Photinus pyralis) (UniProt P08659)
Assay: Biochemical firefly luciferase enzyme assay for NPC (AID 624030);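 also: purified P. pyralis luciferase at 10 nM with luciferin and ATP substrate; 0% = DMSO and -100% = full luciferase inhibition by PTC124 control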
Details: purified P. pyralis luciferase, luminescence, 5 min; series mostly up to 58.6 µM; activity change, negative = inhibition: at the top concentration
Summary of the method: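 Counter-screen for direct inhibition of the luciferase enzyme by approved-drug library compounds, run at 10 nM enzyme in 50 mM Tris acetate (final). Luminescence was read within 5 min of enzyme-buffer addition and normalized to PTC124 versus DMSO (0%).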
Also: nearly all actives have a fitted effect of over 70% in size.

Sequence of Luciferin 4-monooxygenase (Photinus pyralis) (P08659 whole entry, looked up): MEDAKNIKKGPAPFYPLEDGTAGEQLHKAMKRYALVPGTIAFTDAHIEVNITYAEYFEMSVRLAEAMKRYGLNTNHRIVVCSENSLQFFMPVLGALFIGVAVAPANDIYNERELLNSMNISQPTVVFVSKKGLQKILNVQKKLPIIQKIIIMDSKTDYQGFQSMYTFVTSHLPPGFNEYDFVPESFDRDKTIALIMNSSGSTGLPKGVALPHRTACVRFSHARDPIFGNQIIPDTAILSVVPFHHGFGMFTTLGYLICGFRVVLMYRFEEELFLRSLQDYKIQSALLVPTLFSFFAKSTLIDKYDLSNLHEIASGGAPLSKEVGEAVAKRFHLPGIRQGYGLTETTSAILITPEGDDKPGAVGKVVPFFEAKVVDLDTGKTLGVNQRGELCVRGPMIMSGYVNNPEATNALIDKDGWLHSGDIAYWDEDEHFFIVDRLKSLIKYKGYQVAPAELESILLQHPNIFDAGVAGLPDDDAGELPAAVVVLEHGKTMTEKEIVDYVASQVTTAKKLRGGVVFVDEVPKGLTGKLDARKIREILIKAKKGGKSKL

Structure (SMILES) | activity change, negative = inhibition
CCCCCCc1ccc(O)cc1O | -17%
C[C@H]1C[C@H]2[C@@H]3CCC4=CC(=O)C=C[C@]4(C)[C@@]3(Cl)[C@@H](O)C[C@]2(C)[C@@]1(O)C(=O)CO | 1.92%
NC(=NCCCCCCN=C(N)/N=C(\N)Nc1ccc(Cl)cc1)/N=C(\N)Nc1ccc(Cl)cc1 | 24.6%
C=CCc1ccc(O)c(OC)c1 | 0.266%
Cc1cc(=O)n(-c2ccccc2)n1C | 1.73%
C=C(CC)C(=O)c1ccc(OCC(=O)O)c(Cl)c1Cl | -22%
COC1=CC(=O)C[C@@H](C)[C@]12Oc1c(Cl)c(OC)cc(OC)c1C2=O | -1.71%
Cc1c2oc3c(C)ccc(C(=O)N[C@@H]4C(=O)N[C@H](C(C)C)C(=O)N5CCC[C@H]5C(=O)N(C)CC(=O)N(C)[C@@H](C(C)C)C(=O)O[C@@H]4C)c3nc-2c(C(=O)N[C@@H]2C(=O)N[C@H](C(C)C)C(=O)N3CCC[C@H]3C(=O)N(C)CC(=O)N(C)[C@@H](C(C)C)C(=O)O[C@@H]2C)c(N)c1=O (I: T[dV]P[Sar][NMeV] / II: T[dV]P[Sar][NMeV]; ester I:1-I:C, II:1-II:C; linker I:N-II:N via Actinocin(9to1)) | -8.58%
CC(=O)Oc1ccc(C(c2ccc(OC(C)=O)cc2)c2ccccn2)cc1 | -4.11%
O=c1ccc2ccccc2o1 | -3.85%
CN(C)/N=N/c1nc[nH]c1C(N)=O | 3.64%
CC(O)C(=O)O (stereo not given) | 5.26%
Oc1ccc(Cl)cc1Sc1cc(Cl)ccc1O | -16%
CC(C)(C)CC(C)(C)c1ccc(OCCOCC[N+](C)(C)Cc2ccccc2)cc1 | 13.4%
Nc1ccc(C(=O)O)cc1 | -8.09%

Tested on: not listed separately
Assay: S16 Schwann cell viability assay (CellTiter-Glo assay) (AID 624031); also: potency is read from the fitted curve at half-maximal effect;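 as to activity change, negative = cytotoxicity: cellular ATP luminescence as a viability measure; plate controls were DMSO-treated cells for no effect and cell-free wells for full effect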
Details: S16 rat Schwann cells viability, 24 h; series mostly up to 57.5 µM; activity change, negative = cytotoxicity: at the top concentration
Summary of the method: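 Native S16 rat Schwann cells in DMEM/10% FBS without phenol red were incubated overnight, then exposed to compounds for 24 h at 37 °C/5% CO2. Viability was read as ATP luminescence (CellTiter-Glo), normalized to no-cell wells and DMSO (0%).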

Structure (SMILES) | activity change, negative = cytotoxicity | Potency
CC(O)(P(=O)(O)O)P(=O)(O)O | 8.18% | –
CCCCCCc1ccc(O)cc1O | -4.08% | –
C[C@H]1C[C@H]2[C@@H]3CCC4=CC(=O)C=C[C@]4(C)[C@@]3(Cl)[C@@H](O)C[C@]2(C)[C@@]1(O)C(=O)CO | -0.0277% | –
COc1cccc2c1C(=O)c1c(O)c3c(c(O)c1C2=O)C[C@@](O)(C(C)=O)C[C@@H]3O[C@H]1C[C@H](N)[C@H](O)[C@H](C)O1 | -18.3% | –
C=CCc1ccc(O)c(OC)c1 | 15.5% | –
Cc1cc(=O)n(-c2ccccc2)n1C | -13% | –
C=C(CC)C(=O)c1ccc(OCC(=O)O)c(Cl)c1Cl | -10% | –
COC1=CC(=O)C[C@@H](C)[C@]12Oc1c(Cl)c(OC)cc(OC)c1C2=O | -0.869% | –
Cc1c2oc3c(C)ccc(C(=O)N[C@@H]4C(=O)N[C@H](C(C)C)C(=O)N5CCC[C@H]5C(=O)N(C)CC(=O)N(C)[C@@H](C(C)C)C(=O)O[C@@H]4C)c3nc-2c(C(=O)N[C@@H]2C(=O)N[C@H](C(C)C)C(=O)N3CCC[C@H]3C(=O)N(C)CC(=O)N(C)[C@@H](C(C)C)C(=O)O[C@@H]2C)c(N)c1=O (I: T[dV]P[Sar][NMeV] / II: T[dV]P[Sar][NMeV]; ester I:1-I:C, II:1-II:C; linker I:N-II:N via Actinocin(9to1)) | 0% | –
CC(=O)Oc1ccc(C(c2ccc(OC(C)=O)cc2)c2ccccn2)cc1 | 1.01% | –
O=c1ccc2ccccc2o1 | 7.42% | –
CN(C)/N=N/c1nc[nH]c1C(N)=O | 2.72% | –
CC(O)C(=O)O (stereo not given) | 18% | –
O=C(O)CCCCC(=O)O | 7.62% | –
Oc1ccc(Cl)cc1Sc1cc(Cl)ccc1O | -1.07% | –
CC/C(=C(/CC)c1ccc(O)cc1)c1ccc(O)cc1 | -14.9% | –
CC(C)(C)CC(C)(C)c1ccc(OCCOCC[N+](C)(C)Cc2ccccc2)cc1 | – | 32.2 µM (active)
CC(C)(Oc1ccc(Cl)cc1)C(=O)O | 5.86% | –
Nc1ccc(C(=O)O)cc1 | 2.94% | –
C[C@]12CC[C@@H]3c4ccc(O)cc4CC[C@H]3[C@@H]1CC[C@@H]2O | -7.44% | –
